# According to the supplement of paper PMC10849652:
# About 7,900 targets were measured; listed, in parts, are those with a hit and a random draw of the rest. About 0.6% of all pairs of compound and target were hits. Unmarked numbers belong to inactive results.
# Compound: c1cn2cc(-c3ccc4cn[nH]c4c3)nc(Nc3ccc(N4CCOCC4)cc3)c2n1 [entospletinib]
# Assay: log2 fold change, soluble protein after heating vs DMSO (PISA); higher = thermal stabilisation; K562 cells, 10 uM, 30 min; active = over 0.2 and 3.5 SD of the protein, either way, in both replicates (recomputed)
# Outline: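 K562 cells at 2×10^6 cells/mL were treated for 30 min with 10 μM compound, and aliquots were heated for 3 min over 48°C-58°C before pooling. Extraction used PBS with 0.5% NP-40 at 4°C, and soluble protein was the supernatant after 21,000xg for 90 min, measured by TMTpro 16plex LC-MS/MS with channel sums equalised. Thermal stability values, relative to control samples and from duplicates, are log2 fold changes.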
# UniProt Q9UEU0, sequence (Q9UEU0 whole entry, looked up): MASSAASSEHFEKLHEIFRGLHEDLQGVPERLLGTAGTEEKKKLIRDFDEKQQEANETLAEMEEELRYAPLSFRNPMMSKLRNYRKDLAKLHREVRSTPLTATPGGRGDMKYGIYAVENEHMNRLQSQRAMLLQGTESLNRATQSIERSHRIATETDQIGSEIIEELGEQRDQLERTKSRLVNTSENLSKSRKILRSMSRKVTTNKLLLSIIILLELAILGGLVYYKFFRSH
# UniProt Q7Z7E8, sequence (Q7Z7E8 whole entry, looked up): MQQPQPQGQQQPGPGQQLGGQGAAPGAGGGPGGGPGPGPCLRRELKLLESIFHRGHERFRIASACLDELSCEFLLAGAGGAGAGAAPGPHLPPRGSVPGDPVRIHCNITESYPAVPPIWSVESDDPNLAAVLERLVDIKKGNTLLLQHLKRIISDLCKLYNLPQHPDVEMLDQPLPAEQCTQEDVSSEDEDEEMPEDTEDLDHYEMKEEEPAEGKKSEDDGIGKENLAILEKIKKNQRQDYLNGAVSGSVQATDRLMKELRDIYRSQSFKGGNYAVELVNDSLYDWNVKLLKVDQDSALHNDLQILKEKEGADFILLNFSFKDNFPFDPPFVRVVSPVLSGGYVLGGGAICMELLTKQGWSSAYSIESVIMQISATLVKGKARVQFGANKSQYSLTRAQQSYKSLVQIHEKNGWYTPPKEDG
# UniProt O00258, sequence (O00258 whole entry, looked up): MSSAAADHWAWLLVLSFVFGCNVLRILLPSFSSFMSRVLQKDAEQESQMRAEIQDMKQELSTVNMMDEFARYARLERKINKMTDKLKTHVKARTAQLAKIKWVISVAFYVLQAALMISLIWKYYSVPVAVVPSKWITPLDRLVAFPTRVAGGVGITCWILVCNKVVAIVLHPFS
# UniProt Q96AJ9, sequence (Q96AJ9 whole entry, looked up): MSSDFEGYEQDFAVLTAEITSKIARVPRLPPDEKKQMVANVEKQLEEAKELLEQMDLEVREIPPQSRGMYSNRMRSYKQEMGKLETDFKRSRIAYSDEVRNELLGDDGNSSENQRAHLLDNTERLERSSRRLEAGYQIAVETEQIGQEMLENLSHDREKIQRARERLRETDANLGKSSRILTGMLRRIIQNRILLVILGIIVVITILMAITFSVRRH
# UniProt Q5BJH2, sequence (Q5BJH2 whole entry, looked up): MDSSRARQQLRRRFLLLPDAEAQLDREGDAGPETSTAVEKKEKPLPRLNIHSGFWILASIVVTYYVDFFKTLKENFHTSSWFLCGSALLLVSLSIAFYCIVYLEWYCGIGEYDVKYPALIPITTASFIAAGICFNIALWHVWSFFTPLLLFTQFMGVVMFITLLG
# UniProt Q53S58, sequence (Q53S58 whole entry, looked up): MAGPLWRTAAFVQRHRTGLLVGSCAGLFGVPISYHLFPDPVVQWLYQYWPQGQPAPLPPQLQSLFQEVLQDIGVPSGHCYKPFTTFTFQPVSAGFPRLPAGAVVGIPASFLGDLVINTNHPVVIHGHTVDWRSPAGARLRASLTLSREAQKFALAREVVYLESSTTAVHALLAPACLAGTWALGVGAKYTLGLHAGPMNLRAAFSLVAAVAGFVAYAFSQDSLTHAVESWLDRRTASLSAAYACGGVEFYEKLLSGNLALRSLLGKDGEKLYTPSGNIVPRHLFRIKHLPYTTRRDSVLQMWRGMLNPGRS
# UniProt Q5VIR6, sequence (Q5VIR6 whole entry, looked up): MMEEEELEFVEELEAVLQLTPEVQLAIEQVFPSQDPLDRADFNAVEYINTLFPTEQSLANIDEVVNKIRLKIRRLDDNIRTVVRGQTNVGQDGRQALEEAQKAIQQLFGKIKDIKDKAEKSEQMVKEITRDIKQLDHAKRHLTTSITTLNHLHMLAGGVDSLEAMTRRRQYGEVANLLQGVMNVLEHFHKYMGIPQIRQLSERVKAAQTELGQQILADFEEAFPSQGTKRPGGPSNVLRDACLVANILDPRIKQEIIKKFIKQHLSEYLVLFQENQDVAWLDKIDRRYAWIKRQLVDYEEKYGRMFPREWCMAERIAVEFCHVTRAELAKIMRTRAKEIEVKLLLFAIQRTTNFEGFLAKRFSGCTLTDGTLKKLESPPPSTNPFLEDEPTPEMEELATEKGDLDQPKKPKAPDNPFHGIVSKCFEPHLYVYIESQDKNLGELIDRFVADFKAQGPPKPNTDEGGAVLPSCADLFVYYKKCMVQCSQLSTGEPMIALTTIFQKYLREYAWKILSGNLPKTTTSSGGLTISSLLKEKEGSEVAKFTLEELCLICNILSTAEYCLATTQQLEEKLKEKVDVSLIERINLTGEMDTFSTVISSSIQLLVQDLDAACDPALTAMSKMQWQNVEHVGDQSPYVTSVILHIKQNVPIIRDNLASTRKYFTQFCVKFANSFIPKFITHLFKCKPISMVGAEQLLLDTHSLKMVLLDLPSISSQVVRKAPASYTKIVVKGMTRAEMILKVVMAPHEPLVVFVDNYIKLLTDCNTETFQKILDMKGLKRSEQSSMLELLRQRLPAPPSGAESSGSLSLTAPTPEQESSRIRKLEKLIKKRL
# UniProt Q9NX01, sequence (Q9NX01 whole entry, looked up): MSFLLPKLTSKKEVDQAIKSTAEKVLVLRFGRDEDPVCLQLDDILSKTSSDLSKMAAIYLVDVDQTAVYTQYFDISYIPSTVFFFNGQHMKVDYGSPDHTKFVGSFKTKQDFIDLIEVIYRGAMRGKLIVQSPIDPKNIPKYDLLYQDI
# UniProt Q9Y5K5, sequence (Q9Y5K5 whole entry, looked up): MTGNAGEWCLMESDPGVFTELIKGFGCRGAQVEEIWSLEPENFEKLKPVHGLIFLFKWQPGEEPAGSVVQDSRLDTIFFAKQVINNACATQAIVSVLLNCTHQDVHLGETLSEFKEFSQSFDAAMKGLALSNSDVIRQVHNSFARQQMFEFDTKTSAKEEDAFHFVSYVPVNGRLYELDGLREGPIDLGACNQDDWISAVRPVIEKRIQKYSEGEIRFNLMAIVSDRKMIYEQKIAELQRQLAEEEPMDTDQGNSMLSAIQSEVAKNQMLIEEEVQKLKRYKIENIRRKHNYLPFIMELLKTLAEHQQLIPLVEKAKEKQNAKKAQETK
# UniProt P26368, sequence (P26368 whole entry, looked up): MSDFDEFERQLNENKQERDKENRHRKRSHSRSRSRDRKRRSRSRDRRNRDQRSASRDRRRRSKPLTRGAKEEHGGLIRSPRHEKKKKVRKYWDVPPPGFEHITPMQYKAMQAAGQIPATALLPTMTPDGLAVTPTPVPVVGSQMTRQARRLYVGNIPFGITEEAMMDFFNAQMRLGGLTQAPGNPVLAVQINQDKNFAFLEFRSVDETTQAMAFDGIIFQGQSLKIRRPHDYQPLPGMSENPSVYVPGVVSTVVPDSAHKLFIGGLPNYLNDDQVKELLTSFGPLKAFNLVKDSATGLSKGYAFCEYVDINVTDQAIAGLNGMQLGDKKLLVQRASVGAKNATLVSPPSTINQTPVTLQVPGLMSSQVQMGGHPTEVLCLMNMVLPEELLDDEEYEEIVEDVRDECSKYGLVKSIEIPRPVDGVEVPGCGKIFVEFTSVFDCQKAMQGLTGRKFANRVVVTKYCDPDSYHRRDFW
# UniProt O60701, sequence (O60701 whole entry, looked up): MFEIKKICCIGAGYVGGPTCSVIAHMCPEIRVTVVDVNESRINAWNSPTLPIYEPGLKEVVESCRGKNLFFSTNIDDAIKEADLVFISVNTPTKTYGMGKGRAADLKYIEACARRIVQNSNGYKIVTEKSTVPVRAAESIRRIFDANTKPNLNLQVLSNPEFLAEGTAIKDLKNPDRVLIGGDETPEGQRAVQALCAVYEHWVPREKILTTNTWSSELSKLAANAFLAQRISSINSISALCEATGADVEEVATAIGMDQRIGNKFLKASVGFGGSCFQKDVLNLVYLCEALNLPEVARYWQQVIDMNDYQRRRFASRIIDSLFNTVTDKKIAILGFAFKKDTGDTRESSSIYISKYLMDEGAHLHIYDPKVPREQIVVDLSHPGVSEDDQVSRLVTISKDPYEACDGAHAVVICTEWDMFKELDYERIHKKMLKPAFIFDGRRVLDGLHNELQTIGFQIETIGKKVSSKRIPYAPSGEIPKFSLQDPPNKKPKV
# UniProt A0PJW6, sequence (A0PJW6 whole entry, looked up): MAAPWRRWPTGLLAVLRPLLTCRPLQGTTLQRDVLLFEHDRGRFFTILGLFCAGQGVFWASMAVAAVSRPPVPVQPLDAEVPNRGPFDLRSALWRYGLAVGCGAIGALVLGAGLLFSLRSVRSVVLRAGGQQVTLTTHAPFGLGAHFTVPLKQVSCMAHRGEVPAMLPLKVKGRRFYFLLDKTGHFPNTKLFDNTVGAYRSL
# UniProt Q8TBZ6, sequence (Q8TBZ6 whole entry, looked up): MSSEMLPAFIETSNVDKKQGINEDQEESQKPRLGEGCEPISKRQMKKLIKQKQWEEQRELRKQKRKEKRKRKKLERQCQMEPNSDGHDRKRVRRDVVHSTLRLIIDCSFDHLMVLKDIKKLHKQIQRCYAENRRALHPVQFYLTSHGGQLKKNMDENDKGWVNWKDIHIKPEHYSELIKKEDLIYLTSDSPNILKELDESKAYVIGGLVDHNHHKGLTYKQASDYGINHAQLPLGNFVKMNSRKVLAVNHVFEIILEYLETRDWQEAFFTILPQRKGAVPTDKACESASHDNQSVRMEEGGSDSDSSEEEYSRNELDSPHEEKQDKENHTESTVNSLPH
# UniProt Q99816, sequence (Q99816 whole entry, looked up): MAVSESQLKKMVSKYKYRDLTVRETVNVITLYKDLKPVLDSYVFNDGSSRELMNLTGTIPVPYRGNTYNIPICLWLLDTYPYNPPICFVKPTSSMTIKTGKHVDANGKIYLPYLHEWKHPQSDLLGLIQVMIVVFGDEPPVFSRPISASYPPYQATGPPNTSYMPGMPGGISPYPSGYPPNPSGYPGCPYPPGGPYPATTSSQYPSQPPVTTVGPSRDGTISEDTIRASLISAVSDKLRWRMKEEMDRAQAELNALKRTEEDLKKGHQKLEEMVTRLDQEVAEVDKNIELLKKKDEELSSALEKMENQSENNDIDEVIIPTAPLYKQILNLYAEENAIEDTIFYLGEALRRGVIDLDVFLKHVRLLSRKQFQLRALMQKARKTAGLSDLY
# UniProt Q8N4H5, sequence (Q8N4H5 whole entry, looked up): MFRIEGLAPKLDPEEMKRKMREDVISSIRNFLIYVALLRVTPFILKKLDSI
row,Target,log2 fold change
1,TRPT1 isoform 4 (UniProt Q86TN4),0.051
2,UNC119B (UniProt A6NIH7),-0.055
3,TUBA4A (UniProt P68366),-0.031
4,VTI1B (UniProt Q9UEU0),0.082
5,TTC33 (UniProt Q6PID6),0.094
6,VPS18 (UniProt Q9P253),-0.07
7,U2AF2 (UniProt P26368),0.107
8,TRMT10A (UniProt Q8TBZ6),-0.055
9,VPS52 (UniProt Q8N1B4),0.062
10,UCHL5 isoform 3 (UniProt Q9Y5K5),-0.025
11,TMEM120A (UniProt Q9BXJ8),-0.404 (active)
12,USO1 isoform 2 (UniProt O60763),-0.017
13,VPS13B (UniProt Q7Z7G8),0.053
14,WARS2 (UniProt Q9UGM6),-0.042
15,VPS53 isoform 4 (UniProt Q5VIR6),0.003
16,UBAP2L isoform 5 (UniProt Q14157),-0.007
17,WDR61 (UniProt Q9GZS3),0.009
18,UBE2Q1 (UniProt Q7Z7E8),0.007
19,TRIP10 isoform 2 (UniProt Q15642),0.062
20,WASH2P (UniProt Q6VEQ5),0.015

row,Target,log2 fold change
1,VTI1A (UniProt Q96AJ9),0.013
2,VPS50 (UniProt Q96JG6),-0.045
3,TMEM223 (UniProt A0PJW6),0.047
4,TOMM5 isoform 2 (UniProt Q8N4H5),-0.033
5,TXNIP (UniProt Q9H3M7),-0.146
6,TXNL4B (UniProt Q9NX01),0.002
7,UBC (UniProt P0CG48),0.068
8,WDR62 isoform 4 (UniProt O43379),-0.043
9,TPP1 (UniProt O14773),-0.018
10,TRIM44 (UniProt Q96DX7),0.007
11,TOE1 (UniProt Q96GM8),0.058
12,TSG101 (UniProt Q99816),-0.014
13,UTP14A (UniProt Q9BVJ6),0.042
14,TMEM177 (UniProt Q53S58),0.02
15,UBIAD1 (UniProt Q9Y5Z9),-0.013
16,TMEM161B (UniProt Q8NDZ6),0.016
17,UGDH (UniProt O60701),-0.033
18,WRB (UniProt O00258),0.005
19,TMEM128 (UniProt Q5BJH2),0.018
